PubChem BioAssay AID1159580 (chemical genetic matrix, 2015)
“And” between values parts separate entries of the source, which are not always exact repeats. Equal values may be shown once. Screen size: about 5,500 compounds; about 2,000 (36%) were called active. Not shown: some 18% with an inconclusive outcome. Rule as the data show it: active = normalized growth mostly below about 0.91 (no sharp cut-off); inconclusive = no clear call, values can overlap the other calls; inactive = mostly above about 0.92. The list shows a part of the results.

Assay: chemical genetic growth profiling, strain panel (AID 1159580);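 also: tested at 20 µM; growth read once vehicle control cultures reached saturation at 30 °C; 1 = growth at the plate median or of vehicle wells; lower values mean less growth of the strain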
Conditions: growth OD

Measured: normalized growth

CC(CCc1ccccc1)NCC(O)c1ccc(O)c(C(N)=O)c1 (stereo not given)
inactive: S. cerevisiae deletion strains, locus YJR075W, strain HOC1, active compounds read low 1 | S. cerevisiae deletion strains, locus YKL009W, strain mrt4, active compounds read low 1.01 | S. cerevisiae deletion strains, locus YKL068W, active compounds read low 1.01 | S. cerevisiae deletion strains, locus YKL085W, strain MDH1 (second series), active compounds read low 1.01 | S. cerevisiae deletion strains, locus YKL085W, strain MDH1, active compounds read low 1.01 | S. cerevisiae deletion strains, locus YKL160W, strain elf1, active compounds read low 1 | S. cerevisiae deletion strains, locus YKL190W, strain CNB1, active compounds read low 1 | S. cerevisiae deletion strains, locus YKR001C, strain vps1, active compounds read low 1.03 | S. cerevisiae deletion strains, locus YKR026C, strain gcn3, active compounds read low 1.01 | S. cerevisiae deletion strains, locus YKR091W, strain srl3, active compounds read low 0.997 | S. cerevisiae deletion strains, locus YLL001W, strain dnm1, active compounds read low 1 | S. cerevisiae deletion strains, locus YLL026W, active compounds read low 1 | S. cerevisiae deletion strains, locus YLL041C, strain sdh2, active compounds read low 1 | S. cerevisiae deletion strains, locus YLR027C, strain aat2, active compounds read low 0.992 | S. cerevisiae deletion strains, locus YLR039C, strain RIC1, active compounds read low 1.05 | S. cerevisiae deletion strains, locus YLR058C, strain SHM2, active compounds read low 1 | S. cerevisiae deletion strains, locus YLR102C, strain apc9, active compounds read low 1.01 | S. cerevisiae deletion strains, locus YLR113W, strain HOG1, active compounds read low 1.08 | S. cerevisiae deletion strains, locus YLR221C, strain rsa3, active compounds read low 1.01 | S. cerevisiae deletion strains, locus YLR258W, strain gsy2, active compounds read low 1.01 | S. cerevisiae deletion strains, locus YLR262C, strain YPT6 (second series), active compounds read low 1.02 | S. cerevisiae deletion strains, locus YLR262C, strain YPT6, active compounds read low 1.04 | S. cerevisiae deletion strains, locus YLR268W, strain sec22, active compounds read low 1.02 | S. cerevisiae deletion strains, locus YLR320W, strain mms22, active compounds read low 1.02 | S. cerevisiae deletion strains, locus YLR330W, strain CHS5, active compounds read low 1.01 | S. cerevisiae deletion strains, locus YLR342W, strain FKS1 (second series), active compounds read low 1.08 | S. cerevisiae deletion strains, locus YLR342W, strain FKS1, active compounds read low 1.01 | S. cerevisiae deletion strains, locus YLR357W, strain rsc2, active compounds read low 0.96 | S. cerevisiae deletion strains, locus YLR370C, strain arc18, active compounds read low 1 | S. cerevisiae deletion strains, locus YLR371W, strain rom2, active compounds read low 1.02 | S. cerevisiae deletion strains, locus YLR384C, strain iki3, active compounds read low 1.02 | S. cerevisiae deletion strains, locus YLR418C, strain cdc73, active compounds read low 1.06 | S. cerevisiae deletion strains, locus YML016C, strain PPZ1, active compounds read low 1.01 | S. cerevisiae deletion strains, locus YML032C, strain rad52, active compounds read low 0.996 | S. cerevisiae deletion strains, locus YML120C, strain ndi1, active compounds read low 1.01 | S. cerevisiae deletion strains, locus YML124C, strain tub3, active compounds read low 1.01 | S. cerevisiae deletion strains, locus YMR058W, strain fet3, active compounds read low 1 | S. cerevisiae deletion strains, locus YMR078C, strain ctf18, active compounds read low 1.01 | S. cerevisiae deletion strains, locus YMR125W, strain sto1, active compounds read low 0.997 | S. cerevisiae deletion strains, locus YMR129W, active compounds read low 1.01 | S. cerevisiae deletion strains, locus YMR205C, strain PFK2, active compounds read low 1.01 | S. cerevisiae deletion strains, locus YMR223W, strain ubp8, active compounds read low 1.04 | S. cerevisiae deletion strains, locus YMR231W, strain pep5, active compounds read low 1.01 | S. cerevisiae deletion strains, locus YMR263W, strain SAP30, active compounds read low 0.988 | S. cerevisiae deletion strains, locus YMR307W, strain GAS1, active compounds read low 1.04 | S. cerevisiae deletion strains, locus YNL067W, strain RPL9B, active compounds read low 0.988 | S. cerevisiae deletion strains, locus YNL071W, strain lat1, active compounds read low 1 | S. cerevisiae deletion strains, locus YNL153C, strain GIM3, active compounds read low 0.979 and 1.02 | S. cerevisiae deletion strains, locus YNL175C, strain NOP13, active compounds read low 1.01 | S. cerevisiae deletion strains, locus YNL183C, strain NPR1, active compounds read low 0.986 | S. cerevisiae deletion strains, locus YNL197C, strain WHI3, active compounds read low 0.999 | S. cerevisiae deletion strains, locus YNL209W, strain ssb2, active compounds read low 1.01 | S. cerevisiae deletion strains, locus YNL224C, strain SQS1, active compounds read low 1.01 | S. cerevisiae deletion strains, locus YNL233W, strain BNI4, active compounds read low 0.994 | S. cerevisiae deletion strains, locus YNL248C, strain rpa49, active compounds read low 0.998 | S. cerevisiae deletion strains, locus YNL250W, strain rad50, active compounds read low 1.03 | S. cerevisiae deletion strains, locus YNL271C, strain bni1, active compounds read low 1.01 | S. cerevisiae deletion strains, locus YNL298W, strain CLA4, active compounds read low 1.02 | S. cerevisiae deletion strains, locus YNL307C, strain MCK1, active compounds read low 1.03 | S. cerevisiae deletion strains, locus YNL322C, strain KRE1 (second series), active compounds read low 0.993 | S. cerevisiae deletion strains, locus YNL322C, strain KRE1, active compounds read low 0.998 | S. cerevisiae deletion strains, locus YNR049C, strain mso1, active compounds read low 0.999 | S. cerevisiae deletion strains, locus YNR052C, strain pop2, active compounds read low 1.02 | S. cerevisiae deletion strains, locus YOL006C, strain TOP1, active compounds read low 0.976 | S. cerevisiae deletion strains, locus YOL012C, strain htz1 0.754 | S. cerevisiae deletion strains, locus YOL147C, strain pex11, active compounds read low 1.01 | S. cerevisiae deletion strains, locus YOR001W, strain rrp6, active compounds read low 1.02 | S. cerevisiae deletion strains, locus YOR061W, strain CKA2, active compounds read low 1.01 | S. cerevisiae deletion strains, locus YOR069W, strain VPS5, active compounds read low 1 | S. cerevisiae deletion strains, locus YOR070C, strain gyp1, active compounds read low 0.996 | S. cerevisiae deletion strains, locus YOR080W, strain dia2, active compounds read low 0.999 | S. cerevisiae deletion strains, locus YOR083W, strain WHI5 (second series), active compounds read low 1.02 | S. cerevisiae deletion strains, locus YOR083W, strain WHI5, active compounds read low 1.01 | S. cerevisiae deletion strains, locus YOR106W, strain vam3, active compounds read low 1.02 | S. cerevisiae deletion strains, locus YOR136W, strain idh2, active compounds read low 1 | S. cerevisiae deletion strains, locus YOR144C, strain elg1, active compounds read low 1.01 | S. cerevisiae deletion strains, locus YOR184W, strain ser1, active compounds read low 1.01 | S. cerevisiae deletion strains, locus YOR231W, strain MKK1, active compounds read low 1.07 | S. cerevisiae deletion strains, locus YOR265W, strain rbl2, active compounds read low 0.992 | S. cerevisiae deletion strains, locus YOR270C, strain vph1, active compounds read low 1.04 | S. cerevisiae deletion strains, locus YOR290C, strain snf2, active compounds read low 1.03 | S. cerevisiae deletion strains, locus YOR316C, strain cot1, active compounds read low 1.02 | S. cerevisiae deletion strains, locus YPL051W, strain arl3, active compounds read low 1 | S. cerevisiae deletion strains, locus YPL055C, strain LGE1, active compounds read low 0.945 and 0.997 | S. cerevisiae deletion strains, locus YPL078C, strain atp4, active compounds read low 1 | S. cerevisiae deletion strains, locus YPL106C, strain sse1, active compounds read low 1.01 | S. cerevisiae deletion strains, locus YPL240C, strain hsp82, active compounds read low 1.01 | S. cerevisiae deletion strains, locus YPL241C, strain CIN2, active compounds read low 1 | S. cerevisiae deletion strains, locus YPL256C, strain CLN2, active compounds read low 1.04 | S. cerevisiae deletion strains, locus YPR119W, strain clb2, active compounds read low 1.02 | S. cerevisiae deletion strains, locus YPR141C, strain kar3, active compounds read low 1.01 | S. cerevisiae deletion strains, locus YPR163C, strain tif3, active compounds read low 1.03 | S. cerevisiae deletion strains, locus YPR167C, strain met16, active compounds read low 1.01 | S. cerevisiae deletion strains, strain wtn01, active compounds read low 1.03 | S. cerevisiae strains, strain wild type, active compounds read low 1
